DENV2 CPE: inhibitors of DENV2 cytopathic effect, primary screen, cell-based, plate reader, single concentration | DENV2-infected cells, cytopathic effect rescue | CPE inhibition, % at 9.99 µM | 350,000 compounds, 1.7% hits | AID 651640, 2012; in the data active = CPE inhibition above about 20%, passing the limit was not always enough; inconclusive = no clear call, values can overlap the other calls; tested in BHK-21 cells;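 also: 0% = median of neutral control wells and 100% = median of positive control wells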
MLL AF4-AF9 inh: inhibitors of AF4 peptide binding to AF9, primary screen, biochemical, AlphaScreen, biotin-AF4 peptide, FLAG-AF9, single point; Protein AF-9 (Homo sapiens), P42568; inhibition, % at 10 µM; 350,000 compounds, 0.47% hits;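 active = every replicate reaching a set inhibition limit, whatever the replicate mean, cut at about 25% in these data; inconclusive = mean inhibition reaches that limit but some replicates miss it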;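 also: 0% = plate neutral control median and 100% = total signal loss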
RAD52 inh: RAD52 DNA annealing inhibitors, primary screen, biochemical, FRET, single point, set 2; DNA repair protein RAD52 homolog (Homo sapiens), P43351; recombinant RAD52 DNA annealing, FRET fluorescence; inhibition, % at 18.7 µM; 360,000 compounds, 0.46% hits;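 active = every replicate showing at least 50% inhibition; inconclusive = mean inhibition at least 50% but not in every replicate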
Target sequence (P43351 whole entry, looked up): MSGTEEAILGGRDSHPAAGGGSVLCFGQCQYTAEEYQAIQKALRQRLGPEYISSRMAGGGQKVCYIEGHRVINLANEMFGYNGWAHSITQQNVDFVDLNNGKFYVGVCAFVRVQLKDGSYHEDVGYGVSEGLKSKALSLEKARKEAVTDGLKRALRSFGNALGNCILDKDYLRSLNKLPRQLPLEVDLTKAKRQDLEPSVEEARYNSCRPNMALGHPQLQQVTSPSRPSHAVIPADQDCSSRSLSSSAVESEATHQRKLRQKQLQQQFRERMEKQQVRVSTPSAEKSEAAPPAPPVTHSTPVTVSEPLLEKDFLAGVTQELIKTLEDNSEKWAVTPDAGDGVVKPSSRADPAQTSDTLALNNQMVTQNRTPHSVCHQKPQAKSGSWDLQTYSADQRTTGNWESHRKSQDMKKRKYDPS
FGF22 binding: binders of human FGF22 protein, primary screen, FGF22 synaptogenesis inhibitor project, biophysical, thermal shift, single point. Fibroblast growth factor 22 (Homo sapiens), Q9HCT0. recombinant FGF22 thermal shift, SYPRO orange fluorescence; percent of sucrose octasulfate shift, DMSO zero. activity (Tm shift, normalised), % at 9.99 µM. 340,000 compounds, 1.5% hits;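 active = mean Tm shift, scaled 0 neutral to 100 positive control, at about 1.3% or above, every replicate too, limit read from the data; inconclusive = no clear call, values can overlap the other calls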
Target sequence (Q9HCT0 whole entry, looked up): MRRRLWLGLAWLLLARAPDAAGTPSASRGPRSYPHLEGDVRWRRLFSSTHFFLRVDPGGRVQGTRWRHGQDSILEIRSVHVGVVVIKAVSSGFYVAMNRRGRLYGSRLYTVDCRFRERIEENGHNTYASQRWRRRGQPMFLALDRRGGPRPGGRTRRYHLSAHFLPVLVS
ERAP1 inh: human ERAP1 aminopeptidase inhibitors, primary screen, biochemical, single point, plate reader. Endoplasmic reticulum aminopeptidase 1 (Homo sapiens), Q9NZ08. recombinant ERAP1, Leu-AMC fluorescence, 60 min. inhibition, % at 10.7 µM. 340,000 compounds, 0.15% hits. AID 652197, 2013;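 active = mean replicate inhibition of at least 30%, or all replicates individually reaching that 30% level; inactive = mean below 30% and not every replicate reaching it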;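 also: 0% = neutral control wells and 100% = L-leucinethiol positive control wells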
* = called active by the depositor; ? = inconclusive; / = no result given; ! = a repeat was not active. Sampled rows, rich in hits. Any-hit rate of the full collection: about 4%.

SMILES	DENV2 CPE	MLL AF4-AF9 inh	RAD52 inh	FGF22 binding	ERAP1 inh
COc1ccc2c3c(n(C)c2c1)[C@H](CO)N(CC1CCCC1)CC31CN(C(=O)Nc2ccccc2)C1	5.4	-1.2	1.6	/	0.5
NC(=O)c1ccc(NC(=O)COc2ccc([N+](=O)[O-])cc2Cl)cc1	6.7	-2.4	-2.3	43.3*	-0.5
O=S(=O)(c1ccccc1)N1C[C@H]2[C@@H](c3ccccc31)[C@@H](CO)N2Cc1ccccc1	27.3*	-0.9	-118.0	-0.8	1.1
COc1ccc(OC)c(NC(=O)CSc2nnnn2C)c1	-0.7	-2.0	-7.4	43.2*	-0.2
COc1ccc(-c2ccc3c(c2)S(=O)(=O)c2cccc(C(=O)NCc4ccccc4Cl)c2C3=O)cc1OC	-11.8	3.9	-12.6	0.1	-1.5
O=C(NCc1ccccn1)C1CCN(S(=O)(=O)c2ccccc2F)CC1	4.5	-2.1	-11.5	0.4	2.3
Cc1ccc(Cc2c(-c3ccc(F)cc3)nc3c(Cl)cc(C(F)(F)F)cn23)cc1	10.6	-2.6	-45.3	0.1	6.9
COc1ccccc1NC(=O)Nc1ccc2c(c1)C(=O)N(C)C[C@H](OC)[C@H](C)CN(C)[C@H](C)CO2	/	/	3.4	/	/
C[C@@H]1CN([C@@H](C)CO)C(=O)c2cc(NC(=O)Nc3ccc4c(c3)OCO4)ccc2O[C@@H](C)CCCCO[C@@H]1CN(C)S(=O)(=O)c1ccccc1	11.4	0.0	-18.3	-0.8	1.3
COCC1CCN(Cc2nc(-c3ccc(OC)cc3)no2)CC1	-1.1	-16.2	-5.5	43.3*	1.6
C[C@@H]1CCCCO[C@@H](CN(C)Cc2ccc(Cl)c(Cl)c2)[C@@H](C)CN([C@@H](C)CO)C(=O)c2cc(NS(=O)(=O)c3ccccc3)ccc2O1	22.5*	1.2	-1.8	0.5	-3.1
COc1ccc(Cl)cc1NC(=S)Nc1ccccc1C	-0.1	2.4	-6.3	0.2	5.1
O=C(Cc1ccccc1)N1C[C@H]2[C@@H](c3ccccc31)[C@H](CO)N2C(=O)c1cccc(F)c1	7.7	-4.5	-13.9	-0.1	-3.1
NC(=O)C1CCN(C2=C(NS(=O)(=O)c3ccc(Br)cc3)C(=O)c3ccccc3C2=O)CC1	0.6	32.3*	-0.5	-0.2	-1.5
COc1ccc(NC(=O)Nc2ccc3c(c2)C(=O)N([C@H](C)CO)C[C@@H](C)[C@H](CN(C)S(=O)(=O)c2ccccc2)OCCCC[C@H](C)O3)cc1	30.1*	-1.4	-10.1	0.0	2.7
C[C@H]1CN([C@@H](C)CO)S(=O)(=O)c2ccc(/C=C/c3ccccc3)cc2O[C@H]1CN(C)C(=O)Nc1cc(F)ccc1F	2.4	5.3	15.7	1.8*	1.2
C[C@@H]1CN([C@@H](C)CO)C(=O)CCCn2nncc2CO[C@@H]1CN(C)C(=O)C1CC1	9.1	-0.6	-16.7	0.4	-1.3
COc1ccc(C(=O)N2CCCCC2c2cc(C(=O)NCc3cccnc3)no2)cc1 (centres undefined)	32.8*	-1.5	-4.4	-0.2	0.9
C[C@@H]1CN([C@H](C)CO)C(=O)c2cc(NS(=O)(=O)c3ccccc3)ccc2O[C@@H](C)CCCCO[C@@H]1CN(C)S(=O)(=O)c1cccs1	?	-10.3	-19.2	/	-5.3
CO[C@@H]1CN(C)C(=O)c2ccc(NC(=O)Nc3ccccc3F)cc2OC[C@H](C)N(C(C)=O)C[C@H]1C	10.1	0.8	16.0	-0.3	-5.8
C[C@H](CO)N1C[C@H](C)[C@H](CN(C)C(=O)NC2CCCCC2)OCCCC[C@H](C)Oc2ccc(NS(=O)(=O)c3ccccc3)cc2C1=O	1.7	1.3	-9.6	-0.7	1.8
CC(=O)N1[C@@H]2Cn3c(ccc(/C=C/c4ccccc4)c3=O)[C@H]1[C@@H](C(=O)N(C)C)[C@@H]2CO	2.3	0.0	16.9	0.0	7.9
Cc1c(NC(=O)COC(=O)C2(c3ccc(F)cc3)CCCC2)c(=O)n(-c2ccccc2)n1C	3.1	0.1	-5.5	43.3*	-4.4
COCc1cc(CN2CCN(Cc3ccsc3)C(CCO)C2)ccc1OC (centres undefined)	2.8	-6.4	-7.1	43.1*	-0.9
COc1cccc(-c2ccc([C@@H]3[C@H]4CN(C(=O)C5CCCCC5)CC(=O)N4[C@H]3CO)cc2)c1	1.9	1.6	-4.4	/	-0.7
SMILES	DENV2 CPE	MLL AF4-AF9 inh	RAD52 inh	FGF22 binding	ERAP1 inh
C[C@H]1CN([C@@H](C)CO)C(=O)c2cc(NC(=O)Nc3ccc(C(F)(F)F)cc3)ccc2O[C@H]1CN(C)C(=O)Nc1ccccc1	-5.7	0.1	18.0	0.3	1.0
NS(=O)(=O)c1ccc(NC(=O)CN2CCCC2)cc1	?	-1.9	-3.3	0.1	-2.3
COC(=O)c1ccccc1NC1c2ccccc2C(=O)N1c1cccnc1 (centres undefined)	0.6	54.9*	-11.8	0.0	4.8
O=C(c1ccc2c(c1)OCO2)N1CC[C@@H]2[C@H](CO)Nc3ccc(-c4ccccc4)cc3[C@@H]21	22.6*	-3.5	-5.3	-0.1	-1.3
Cc1noc(C)c1S(=O)(=O)Nc1ccc2c(c1)C(=O)N([C@H](C)CO)C[C@H](C)[C@@H](CN(C)C(=O)CCCN(C)C)OCCCC[C@H](C)O2	79.0*	/	/	0.1	/
COCC(=O)N1[C@H](C#N)[C@H](c2ccccc2-c2cccc(C)c2)[C@@H]1CO	-3.7	1.5	-6.4	-0.4	/
Cc1nnsc1C(=O)N1CCCC(Nc2ccc(F)c(F)c2)C1 (centres undefined)	0.1	-11.4	-4.0	56.7*	1.8
O=C(C[C@@H]1C=C[C@H](NC(=O)Nc2ccc(C(F)(F)F)cc2)[C@H](CO)O1)NCc1cc(F)cc(F)c1	6.7	0.8	4.7	-0.1	-4.1
O=C(O)C[C@@H]1C[C@H]2c3cc(NS(=O)(=O)c4ccccc4)ccc3O[C@H]2[C@H](CO)O1	7.5	-1.6	0.4	0.1	-3.4
CCOc1ccc(CN(C)CC(=O)Nc2cc(C)c(C)cc2[N+](=O)[O-])cc1	?	2.7	7.7	43.1*	-1.9
COc1ccc(CNCC(=O)Nc2cc(C)nn2-c2nc(C)cc(C)n2)cc1OC	5.0	1.8	-4.7	43.6*	2.0
CC(C)CC(=O)Nc1cccc(C(C)O)c1 (centres undefined)	-3.6	-2.3	2.4	43.3*	-1.0
Cc1ccccc1NCC(=O)N/N=C\c1ccc2c(c1)OCO2	6.4	3.0	-19.4	44.0*	-0.8
Cc1noc(C)c1S(=O)(=O)Nc1ccc2c(c1)C(=O)N([C@H](C)CO)C[C@H](C)[C@H](CN(C)C(=O)CCC(F)(F)F)OCCCC[C@@H](C)O2	71.9*	5.3	7.0	-0.3	-1.9
CC(OC(=O)C1CC2CCCC(C1)C2=O)C(=O)Nc1cccc([N+](=O)[O-])c1 (centres undefined)	4.9	1.2	-2.4	-0.5	0.3
COc1ccc([Si](C)(C)[C@H]2[C@H](CCO)O[C@@]3(C(=O)N(Cc4ccccc4)c4ccc(N5CCOC5=O)cc43)[C@@H]2C)cc1	20.5*	-12.8	-61.9	1.2	0.6
